Reference: a collection of fitness landscapes (doi:10.1016/j.celrep.2020.107928)
Whole data set: some 81,000 sequences, median “one-hybrid fitness for binding NBS DNA” near -0.1, cut for the highest 2% near 0.36. The sample holds the highest values, similar sequences and a random draw of the others, so the mix is not that of the screen.

B1: Caulobacter ParB omega fusion; a variant is named by its letters at X, in order, B8GW30 (parent)
chain: MESVVVGEPGMSEGRRGLGRGLSALLGEVDAAPAQAPGEQLGGSREAPIEILQRNPDQPRRTFREEDLEDLSNSIREKGVLQPILVRPSPDTAGEYQIVAGERAWRAAQRAGLKTVPIMVRELDDLAVLEIGIIENVQRADLNVLEEALSYKVLMEKFERTQENIAQTIGKSXSHVANXMRLLXLPDEVQSYLVSGELTAXHARAIAAAADPVALAKQIIEGGLSVRETEALARKAPNLSAGKSKGGRPPRVKDTDTQALESDLSSVLGLDVSIDHRGSTGTLTITYATLEQLDDLCNRLTRGI

Variants of: B1
Experiment: one-hybrid fitness for binding NBS DNA (the Noc-binding site; scaled: cognate 1, non-cognate 0); higher = stronger binding
Conditions: with NBS DNA site
Method in brief: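 Fitness here means the log change in variant-to-wild-type read ratio between plasmids sequenced before and after selection. That scale was set so cognate equals 1 and non-cognate equals 0. The selection was a bacterial one-hybrid screen of Caulobacter ParB libraries, four specificity codons randomised, in E. coli USO carrying a HIS3 reporter with the site 19 bp from the promoter, grown 48 hours at 37°C on M9-minus-histidine with 0.1 mM IPTG and 5 mM 3-AT.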

one-hybrid fitness for binding NBS DNA, 0.377:
QYGS

one-hybrid fitness for binding NBS DNA, 0.373:
QMVT

one-hybrid fitness for binding NBS DNA, 0.206:
QKHY

one-hybrid fitness for binding NBS DNA, 0.75:
QMKT

one-hybrid fitness for binding NBS DNA, 0.499:
QYSR

one-hybrid fitness for binding NBS DNA, 0.541:
QYHR

one-hybrid fitness for binding NBS DNA, 0.246:
QYNH

one-hybrid fitness for binding NBS DNA, 0.248:
QYRF

one-hybrid fitness for binding NBS DNA, 0.462:
QYCR

one-hybrid fitness for binding NBS DNA, 0.437:
QYNS

one-hybrid fitness for binding NBS DNA, 0.235:
NKRR

one-hybrid fitness for binding NBS DNA, 0.417:
QYHS

one-hybrid fitness for binding NBS DNA, 0.31:
QYER

one-hybrid fitness for binding NBS DNA, 0.493:
QYQR

one-hybrid fitness for binding NBS DNA, 0.553:
QYGR

one-hybrid fitness for binding NBS DNA, 0.505:
QKYR

one-hybrid fitness for binding NBS DNA, 0.616:
QKGR

one-hybrid fitness for binding NBS DNA, 0.305:
QYDR

one-hybrid fitness for binding NBS DNA, ≤ 0.2:
NGTR
DDKT
MCAC
HSLM
FAHM
KQAV
DLQG
QYHP
QYGG
QYCN
QYGM
QYHN
WNEY
VWCR
ATSP
GRTC
VDLS
QYGD
QYSD
QYNN
QYSN
QYGN
KTNH
HNTA
HIMR
YTFW
SKSC
VRCG
PIKT
QYHG
QYMD
QYWH
QYHD
QYMF
QYQK
QYQC
NPVN
YEWR
QQIF
YGVH
SDSA
TTTF
EAYV
QLSK
GGTS
IDHN
HIKY
SKIG
APVA
NMKT
QMVN
DMKT
EKHS
VRAW
HGTC
VCQG
HNDV
TFTP
WASL
AFSH
DKRR
QKGN
QKYP
QKHN
QKGP

one-hybrid fitness for binding NBS DNA, 0.204:
QYWS

one-hybrid fitness for binding NBS DNA, 0.203:
QYDS

one-hybrid fitness for binding NBS DNA, 0.599:
QYNR

one-hybrid fitness for binding NBS DNA, 0.979:
QYRR

one-hybrid fitness for binding NBS DNA, 0.661:
QKHR

one-hybrid fitness for binding NBS DNA, 0.301:
QYCS

one-hybrid fitness for binding NBS DNA, 0.363:
QKER

one-hybrid fitness for binding NBS DNA, 0.414:
QYWR

one-hybrid fitness for binding NBS DNA, 0.482:
QYMR

one-hybrid fitness for binding NBS DNA, 0.993:
QKRR
